{"source": "PubChem BioAssay AID624297", "about": "(National Center for Advancing Translational Sciences (NCATS), 2012)", "note": "Among all 340,000 compounds or so, about 6,200 (1.8%) were called active. Inconclusive results (about 10%) are left out. This is one part of a sample in which actives are shown more often than they occur. Calls follow the shape of the dose curve; as a rule, active = well fitted activation curve with a large enough effect; inconclusive = small, poorly fitted or top-dose-only effect; inactive = no such curve, though single readings can be large or run the other way. Potency is read from the fitted curve at half-maximal effect."}
{"test": "A quantitative high throughput screen for small molecules that induce DNA re-replication in SW480 colon adenocarcinoma cells; also: nearly all actives have a fitted effect of over 55% in size; as to re-replication activation: % of control where 0% means no effect.", "details": "Hoechst DNA content imaging, 48 h; series mostly up to 46.1 µM; re-replication activation: at the top concentration", "procedure,_shortened": "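Hoechst fluorescence of nuclei (405 nm excitation, 500-530 nm emission) measured by plate-scanning imager after 48 hr compound exposure at 37 C; re-replication scored as increased number of nuclei with elevated intensity.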"}
{"smiles": "O=C(O)c1ccc([N+](=O)[O-])cc1Sc1ccsc1", "re-replication activation": "-2.95% (inactive)"}
{"smiles": "Cc1nn(Cc2ccc(C(=O)N3N=C(C(F)F)CC3(O)C(F)F)cc2)c(C)c1[N+](=O)[O-]", "note": "(stereo unspecified)", "re-replication activation": "-0.343% (inactive)"}
{"smiles": "COC(=O)c1cc(C)sc1NC(=O)CC1Nc2ccccc2NC1=O", "note": "(stereo unspecified)", "re-replication activation": "4.03% (inactive)"}
{"smiles": "Cc1ccc(S(=O)(=O)Nc2ccc(F)c(S(=O)(=O)N3CCOCC3)c2)cc1", "re-replication activation": "2.24% (inactive)"}
{"smiles": "CC(=O)Nc1ccc(Nc2nc3c(S(=O)(=O)c4ccc(C)c(C)c4)nnn3c3ccccc23)cc1", "Potency": "18.4 µM (active)"}
{"smiles": "Cc1c(C(=O)Nc2ccccn2)oc2ccc(Br)cc12", "re-replication activation": "-1.8% (inactive)"}
{"smiles": "O=C(COC(=O)c1cccnc1Cl)NC(=O)NC1CCCCC1", "re-replication activation": "-1.97% (inactive)"}
{"smiles": "O=C(O)C(=Cc1ccccc1[N+](=O)[O-])c1ccccc1", "re-replication activation": "-4% (inactive)"}
{"smiles": "Cc1[nH]c2ccc(C(=O)N3CCN(C)CC3)cc2c1C", "re-replication activation": "-8.89% (inactive)"}
{"smiles": "Cc1ccccc1OC/C(O)=C(\\C#N)c1nc2ccccc2[nH]1", "re-replication activation": "10.2% (inactive)"}
{"smiles": "CSc1ncccc1C(=O)NCC(c1ccco1)N1CCCCC1", "note": "(stereo unspecified)", "re-replication activation": "0.306% (inactive)"}
{"smiles": "COc1ccc(OC)c(NC(=O)COC(=O)Cc2ccsc2)c1", "re-replication activation": "-7.6% (inactive)"}
{"smiles": "CCC(=O)Nc1sc(C(=O)Nc2ccccc2)c(C)c1C(=O)OC", "Potency": "20.6 µM (active)"}
{"smiles": "COCC(C)n1c(SCC(=O)NC2CCCCC2C)nc2ccccc2c1=O", "note": "(stereo unspecified)", "re-replication activation": "3.05% (inactive)"}
{"smiles": "COC(=O)c1cc(N2CCNCC2)nc2ccccc12", "Potency": "10.3 µM (active)"}
{"smiles": "CC(OC(=O)c1c(F)cccc1F)C(=O)NCCC1=CCCCC1", "note": "(stereo unspecified)", "re-replication activation": "5.62% (inactive)"}
{"smiles": "N#CCc1c(C#N)c(N)nc(N2CCCC2)c1C#N", "Potency": "14.6 µM (active)"}
{"smiles": "Cc1csc(NC(=O)c2ccc(C)s2)n1", "re-replication activation": "15.7% (inactive)"}
{"smiles": "CC(C)(C)NS(=O)(=O)NC(=O)C1=C(N2CCCC2)COC1=O", "re-replication activation": "-8.73% (inactive)"}
{"smiles": "CCCc1cc(=O)[nH]c(SCC(=O)Nc2ccc(C(=O)Nc3ccccc3OC)cc2)n1", "re-replication activation": "3.29% (inactive)"}
{"smiles": "COc1ccccc1NC(=O)CN(c1ccccc1OC)S(=O)(=O)c1ccccc1", "re-replication activation": "-10.6% (inactive)"}
{"smiles": "CN(C)c1ccc(/C=N/Nc2cc(N3CCOCC3)nc(N3CCOCC3)n2)cc1", "re-replication activation": "5.95% (inactive)"}
{"smiles": "NS(=O)(=O)c1ccc(NC(=O)COC(=O)c2ccco2)cc1", "re-replication activation": "0.0076% (inactive)"}
{"smiles": "CCOC(=O)c1sc(NC(=O)CSc2ncccn2)c(C#N)c1C", "Potency": "7.31 µM (active)"}
{"smiles": "CCOc1ccc2nc(NC(=O)CSc3nc4c(c(=O)n(C)c(=O)n4C)n3CC)sc2c1", "re-replication activation": "-4.89% (inactive)"}
{"smiles": "CCc1ccc(NC(=O)CSc2nc3ccccc3c(=O)n2CCN2CCOCC2)cc1", "re-replication activation": "4.56% (inactive)"}
